Data: ChEMBL document CHEMBL1961873, “Compounds: GSK PKIS; Assays: Nanosyn kinase panel” (2012)

Key:
[1] = molecular target: Dual specificity protein kinase CLK3 (Homo sapiens) (UniProt P49761); conditions: at 1 µM;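 also: each value is the mean inhibition of CLK3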
[2] = molecular target: Dual specificity tyrosine-phosphorylation-regulated kinase 1A (Homo sapiens) (UniProt Q13627); conditions: at 0.1 µM
[3] = molecular target: Dual specificity tyrosine-phosphorylation-regulated kinase 1A (Homo sapiens) (UniProt Q13627); conditions: at 1 µM
[4] = molecular target: Dual specificity tyrosine-phosphorylation-regulated kinase 1B (Homo sapiens) (UniProt Q9Y463); conditions: at 0.1 µM
[5] = molecular target: Dual specificity tyrosine-phosphorylation-regulated kinase 1B (Homo sapiens) (UniProt Q9Y463); conditions: at 1 µM
[6] = molecular target: T1, Dual specificity tyrosine-phosphorylation-regulated kinase 2 (Homo sapiens) (UniProt Q92630); conditions: at 0.1 µM
T1 sequence (whole entry): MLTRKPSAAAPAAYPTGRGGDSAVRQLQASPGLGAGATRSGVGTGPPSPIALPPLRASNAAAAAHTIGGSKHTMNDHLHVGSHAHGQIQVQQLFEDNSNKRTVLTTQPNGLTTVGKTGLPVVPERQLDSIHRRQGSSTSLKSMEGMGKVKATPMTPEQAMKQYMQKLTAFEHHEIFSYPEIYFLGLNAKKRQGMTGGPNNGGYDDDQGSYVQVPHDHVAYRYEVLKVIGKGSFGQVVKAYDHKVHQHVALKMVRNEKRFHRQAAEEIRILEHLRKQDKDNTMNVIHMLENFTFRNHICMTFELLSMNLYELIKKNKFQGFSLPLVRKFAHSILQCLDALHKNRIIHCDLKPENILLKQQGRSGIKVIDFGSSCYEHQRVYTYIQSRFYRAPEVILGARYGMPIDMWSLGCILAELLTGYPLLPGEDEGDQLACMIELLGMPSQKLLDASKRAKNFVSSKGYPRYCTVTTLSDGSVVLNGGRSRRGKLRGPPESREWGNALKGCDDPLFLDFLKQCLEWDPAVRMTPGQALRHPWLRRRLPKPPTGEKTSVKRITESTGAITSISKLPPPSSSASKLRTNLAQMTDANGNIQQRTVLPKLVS

[7] = molecular target: T1, Dual specificity tyrosine-phosphorylation-regulated kinase 2 (Homo sapiens); conditions: at 1 µM
[8] = molecular target: Glycogen synthase kinase-3 alpha (Homo sapiens) (UniProt P49840); conditions: at 0.1 µM
[9] = molecular target: Glycogen synthase kinase-3 alpha (Homo sapiens) (UniProt P49840); conditions: at 1 µM
[10] = molecular target: Glycogen synthase kinase-3 beta (Homo sapiens) (UniProt P49841); conditions: at 0.1 µM
[11] = molecular target: Glycogen synthase kinase-3 beta (Homo sapiens) (UniProt P49841); conditions: at 1 µM
[12] = molecular target: Homeodomain-interacting protein kinase 1 (Homo sapiens) (UniProt Q86Z02); conditions: at 0.1 µM
[13] = molecular target: Homeodomain-interacting protein kinase 1 (Homo sapiens) (UniProt Q86Z02); conditions: at 1 µM
[14] = molecular target: T2, Homeodomain-interacting protein kinase 4 (Homo sapiens) (UniProt Q8NE63); conditions: at 0.1 µM
T2 sequence (whole entry): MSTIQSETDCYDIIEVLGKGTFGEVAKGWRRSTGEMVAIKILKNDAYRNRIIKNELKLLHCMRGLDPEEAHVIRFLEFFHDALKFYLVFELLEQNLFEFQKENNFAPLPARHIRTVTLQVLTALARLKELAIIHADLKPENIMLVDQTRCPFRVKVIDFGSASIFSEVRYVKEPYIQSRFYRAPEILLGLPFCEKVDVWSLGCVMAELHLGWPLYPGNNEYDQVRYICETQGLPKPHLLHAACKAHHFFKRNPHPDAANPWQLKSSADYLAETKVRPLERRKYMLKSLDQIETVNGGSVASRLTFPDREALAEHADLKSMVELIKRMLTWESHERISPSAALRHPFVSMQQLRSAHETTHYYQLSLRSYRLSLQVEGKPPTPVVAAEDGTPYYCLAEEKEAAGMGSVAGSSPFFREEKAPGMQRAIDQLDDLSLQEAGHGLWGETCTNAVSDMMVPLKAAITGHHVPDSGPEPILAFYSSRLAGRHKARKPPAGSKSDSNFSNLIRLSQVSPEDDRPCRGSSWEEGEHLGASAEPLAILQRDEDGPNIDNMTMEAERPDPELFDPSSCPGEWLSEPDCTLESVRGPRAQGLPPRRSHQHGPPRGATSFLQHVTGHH

[15] = molecular target: T2, Homeodomain-interacting protein kinase 4 (Homo sapiens); conditions: at 1 µM
[16] = molecular target: Mitogen-activated protein kinase 9 (Homo sapiens) (UniProt P45984); conditions: at 0.1 µM
[17] = molecular target: Mitogen-activated protein kinase 9 (Homo sapiens) (UniProt P45984); conditions: at 1 µM
[18] = molecular target: Mitogen-activated protein kinase 1 (Homo sapiens) (UniProt P28482); conditions: at 0.1 µM
[19] = molecular target: Mitogen-activated protein kinase 1 (Homo sapiens) (UniProt P28482); conditions: at 1 µM
[20] = molecular target: Mitogen-activated protein kinase 3 (Homo sapiens) (UniProt P27361); conditions: at 0.1 µM;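 also: each value is a mean inhibition figure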
Chain of Mitogen-activated protein kinase 3 (Homo sapiens) (P27361 whole entry): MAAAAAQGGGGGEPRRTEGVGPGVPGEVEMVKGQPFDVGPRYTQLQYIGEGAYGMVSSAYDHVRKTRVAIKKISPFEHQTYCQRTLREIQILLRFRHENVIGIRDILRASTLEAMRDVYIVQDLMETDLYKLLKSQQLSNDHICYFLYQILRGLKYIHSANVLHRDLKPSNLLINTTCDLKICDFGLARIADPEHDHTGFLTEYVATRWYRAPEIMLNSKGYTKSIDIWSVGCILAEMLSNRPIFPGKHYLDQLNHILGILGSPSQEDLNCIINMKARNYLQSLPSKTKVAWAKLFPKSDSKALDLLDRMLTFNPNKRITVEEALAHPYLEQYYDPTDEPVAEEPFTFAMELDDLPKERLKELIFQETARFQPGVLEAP

Chain of Mitogen-activated protein kinase 9 (Homo sapiens) (P45984 whole entry, looked up): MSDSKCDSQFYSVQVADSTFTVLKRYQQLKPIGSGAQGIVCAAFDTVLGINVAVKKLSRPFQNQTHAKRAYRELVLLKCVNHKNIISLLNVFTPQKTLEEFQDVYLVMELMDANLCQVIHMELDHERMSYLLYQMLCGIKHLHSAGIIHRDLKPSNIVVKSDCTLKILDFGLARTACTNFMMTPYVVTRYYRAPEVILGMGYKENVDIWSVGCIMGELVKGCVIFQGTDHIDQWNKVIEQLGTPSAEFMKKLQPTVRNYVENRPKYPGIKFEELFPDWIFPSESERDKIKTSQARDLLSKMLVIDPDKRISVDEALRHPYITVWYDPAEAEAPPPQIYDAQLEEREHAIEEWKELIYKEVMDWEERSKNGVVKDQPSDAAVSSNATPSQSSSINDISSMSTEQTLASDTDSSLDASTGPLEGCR
Chain of Homeodomain-interacting protein kinase 1 (Homo sapiens) (Q86Z02 whole entry, looked up): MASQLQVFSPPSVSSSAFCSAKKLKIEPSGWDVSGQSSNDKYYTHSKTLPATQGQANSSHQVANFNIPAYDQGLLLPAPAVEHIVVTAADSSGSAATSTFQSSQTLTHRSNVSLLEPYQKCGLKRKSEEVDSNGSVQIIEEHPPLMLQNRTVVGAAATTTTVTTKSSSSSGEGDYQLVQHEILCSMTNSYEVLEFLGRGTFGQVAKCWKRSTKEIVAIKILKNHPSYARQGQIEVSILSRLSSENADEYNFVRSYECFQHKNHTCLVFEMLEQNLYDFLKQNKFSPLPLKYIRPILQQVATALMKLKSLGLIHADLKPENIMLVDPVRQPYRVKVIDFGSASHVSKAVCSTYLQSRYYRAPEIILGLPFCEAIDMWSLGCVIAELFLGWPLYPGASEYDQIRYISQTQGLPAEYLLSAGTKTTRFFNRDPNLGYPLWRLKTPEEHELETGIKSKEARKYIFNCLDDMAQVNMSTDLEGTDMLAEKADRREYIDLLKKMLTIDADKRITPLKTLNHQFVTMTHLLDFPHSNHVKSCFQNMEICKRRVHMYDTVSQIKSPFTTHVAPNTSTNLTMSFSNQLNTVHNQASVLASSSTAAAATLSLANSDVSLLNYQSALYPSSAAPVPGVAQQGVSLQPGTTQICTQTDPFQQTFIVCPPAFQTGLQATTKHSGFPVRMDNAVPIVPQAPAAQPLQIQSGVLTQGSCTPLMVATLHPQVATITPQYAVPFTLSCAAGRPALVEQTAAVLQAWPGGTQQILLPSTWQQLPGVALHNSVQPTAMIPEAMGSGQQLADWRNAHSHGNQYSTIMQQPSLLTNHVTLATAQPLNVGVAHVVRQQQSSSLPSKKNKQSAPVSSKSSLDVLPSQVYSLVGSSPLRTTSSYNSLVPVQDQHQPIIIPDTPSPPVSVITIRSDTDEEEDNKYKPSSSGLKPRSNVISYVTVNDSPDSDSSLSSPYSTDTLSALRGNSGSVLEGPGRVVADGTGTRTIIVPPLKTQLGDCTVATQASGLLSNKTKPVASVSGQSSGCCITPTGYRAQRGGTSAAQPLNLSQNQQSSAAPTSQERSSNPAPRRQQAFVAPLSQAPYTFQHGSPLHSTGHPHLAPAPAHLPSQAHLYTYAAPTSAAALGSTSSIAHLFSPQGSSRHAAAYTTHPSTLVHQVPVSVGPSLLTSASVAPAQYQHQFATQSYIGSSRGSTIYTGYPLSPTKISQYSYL
Chain of Mitogen-activated protein kinase 1 (Homo sapiens) (P28482 whole entry): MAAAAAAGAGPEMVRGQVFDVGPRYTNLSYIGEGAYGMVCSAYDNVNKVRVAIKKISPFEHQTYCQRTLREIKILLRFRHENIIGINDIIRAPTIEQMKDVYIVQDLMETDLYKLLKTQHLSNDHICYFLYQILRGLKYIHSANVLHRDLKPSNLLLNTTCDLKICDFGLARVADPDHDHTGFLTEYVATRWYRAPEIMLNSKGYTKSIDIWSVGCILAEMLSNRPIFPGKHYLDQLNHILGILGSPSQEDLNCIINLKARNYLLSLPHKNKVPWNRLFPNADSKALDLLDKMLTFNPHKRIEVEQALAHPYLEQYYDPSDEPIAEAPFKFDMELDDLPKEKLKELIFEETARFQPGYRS
Chain of Glycogen synthase kinase-3 alpha (Homo sapiens) (P49840 2-483 limits assumed): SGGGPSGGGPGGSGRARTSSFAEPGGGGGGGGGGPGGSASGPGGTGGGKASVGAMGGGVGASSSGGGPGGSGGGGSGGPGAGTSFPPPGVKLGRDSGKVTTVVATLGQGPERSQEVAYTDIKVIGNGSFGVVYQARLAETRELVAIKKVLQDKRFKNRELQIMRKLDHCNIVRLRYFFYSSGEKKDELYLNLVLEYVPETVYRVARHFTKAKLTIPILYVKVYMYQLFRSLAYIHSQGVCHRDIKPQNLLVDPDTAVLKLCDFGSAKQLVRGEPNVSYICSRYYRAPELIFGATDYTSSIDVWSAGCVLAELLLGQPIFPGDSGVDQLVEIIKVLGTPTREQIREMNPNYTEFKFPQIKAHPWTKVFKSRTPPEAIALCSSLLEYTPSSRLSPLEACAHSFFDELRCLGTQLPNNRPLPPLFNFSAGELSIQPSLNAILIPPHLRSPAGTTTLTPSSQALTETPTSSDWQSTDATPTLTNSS
Chain of Dual specificity tyrosine-phosphorylation-regulated kinase 1B (Homo sapiens) (Q9Y463 whole entry, looked up): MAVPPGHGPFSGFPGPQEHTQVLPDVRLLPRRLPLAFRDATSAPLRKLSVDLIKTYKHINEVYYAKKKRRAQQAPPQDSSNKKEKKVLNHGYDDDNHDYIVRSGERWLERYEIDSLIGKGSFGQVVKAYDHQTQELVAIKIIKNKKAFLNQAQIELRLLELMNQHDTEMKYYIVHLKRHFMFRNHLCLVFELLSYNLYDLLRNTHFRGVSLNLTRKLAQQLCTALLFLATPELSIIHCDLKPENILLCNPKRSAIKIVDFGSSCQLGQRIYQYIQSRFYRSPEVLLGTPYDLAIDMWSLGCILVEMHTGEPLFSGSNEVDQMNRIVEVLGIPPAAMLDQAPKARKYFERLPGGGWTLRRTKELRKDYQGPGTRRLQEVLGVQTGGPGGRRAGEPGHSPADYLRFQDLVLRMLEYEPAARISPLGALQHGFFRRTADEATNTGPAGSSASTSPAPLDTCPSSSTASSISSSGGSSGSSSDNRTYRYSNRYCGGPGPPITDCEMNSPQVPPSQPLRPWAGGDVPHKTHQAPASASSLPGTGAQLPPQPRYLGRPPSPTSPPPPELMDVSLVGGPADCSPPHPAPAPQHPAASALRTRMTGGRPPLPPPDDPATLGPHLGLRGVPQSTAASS
Chain of Dual specificity protein kinase CLK3 (Homo sapiens) (P49761 whole entry, looked up): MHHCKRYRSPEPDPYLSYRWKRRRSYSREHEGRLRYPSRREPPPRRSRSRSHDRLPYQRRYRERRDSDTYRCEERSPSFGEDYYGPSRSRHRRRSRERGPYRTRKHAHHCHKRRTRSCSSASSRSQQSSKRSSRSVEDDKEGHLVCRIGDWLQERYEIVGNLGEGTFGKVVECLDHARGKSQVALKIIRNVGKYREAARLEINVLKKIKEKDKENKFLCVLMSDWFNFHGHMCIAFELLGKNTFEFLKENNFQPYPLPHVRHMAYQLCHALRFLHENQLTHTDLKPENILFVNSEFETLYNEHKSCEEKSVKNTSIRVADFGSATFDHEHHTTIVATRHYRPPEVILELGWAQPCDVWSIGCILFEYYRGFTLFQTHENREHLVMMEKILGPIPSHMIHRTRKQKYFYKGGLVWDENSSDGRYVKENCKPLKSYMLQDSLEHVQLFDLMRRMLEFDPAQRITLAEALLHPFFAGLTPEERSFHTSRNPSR
Chain of Glycogen synthase kinase-3 beta (Homo sapiens) (P49841 whole entry, looked up): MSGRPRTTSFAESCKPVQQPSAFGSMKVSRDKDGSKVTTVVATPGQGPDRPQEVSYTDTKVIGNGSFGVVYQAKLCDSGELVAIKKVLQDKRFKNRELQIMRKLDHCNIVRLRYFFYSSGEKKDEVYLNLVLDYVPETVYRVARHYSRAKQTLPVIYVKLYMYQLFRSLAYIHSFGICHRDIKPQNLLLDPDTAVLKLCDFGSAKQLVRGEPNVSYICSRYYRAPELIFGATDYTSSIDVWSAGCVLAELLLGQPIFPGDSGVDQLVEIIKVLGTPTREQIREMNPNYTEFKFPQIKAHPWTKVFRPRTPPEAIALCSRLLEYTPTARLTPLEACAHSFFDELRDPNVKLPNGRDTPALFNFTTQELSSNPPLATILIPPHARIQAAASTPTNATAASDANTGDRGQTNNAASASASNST

Compound | inhibition [1] | inhibition [2] | inhibition [3] | inhibition [4] | inhibition [5] | inhibition [6] | inhibition [7] | inhibition [8] | inhibition [9] | inhibition [10] | inhibition [11] | inhibition [12] | inhibition [13] | inhibition [14] | inhibition [15] | inhibition [16] | inhibition [17] | inhibition [18] | inhibition [19] | inhibition [20]
COc1ccc2ncnc(Nc3ccc(OCc4ccccc4)cc3)c2c1 | 1.64% | 1.05% | 3.73% | -0.87% | 1.35% | 1.27% | 2.65% | 1.55% | 4.44% | 1.06% | 0.7% | 0.26% | 3.41% | 0.67% | 1.18% | 3.85% | 2.97% | 2.37% | 2.37% | 4.06%
Cc1ccc(Nc2ccnc(Nc3cccc(C(N)=O)c3)n2)cc1O | 3.09% | 2.45% | 26.5% | -1.03% | 11.8% | 2.25% | 7.18% | 0.67% | 14.9% | 0.74% | 17.4% | -4.04% | 0.47% | 2.33% | 10.8% | 3.91% | 14.6% | 4.59% | 4.19% | 3.66%
O=C1Nc2ccc(-c3cccnc3)cc2C1=Cc1cc(Br)c(O)c(Br)c1 | 38.6% | 21.7% | 63.5% | 9% | 46.7% | 3.53% | 15.5% | 4.28% | 26.1% | 3.87% | 21.4% | 2.42% | 22.4% | 2.35% | 13.8% | 1.52% | 3.04% | 6.12% | 3.37% | 4.06%
CC(C)c1ccc(Nc2nccc(-c3cnn4ncccc34)n2)cc1 | 14% | 40.6% | 81.2% | 43.4% | 82.1% | 2.73% | 14% | 35.6% | 76% | 31.3% | 75.4% | 57.9% | 87.8% | 11.2% | 50.6% | 5.25% | 27% | 3.14% | 9.29% | 0.92%
C[C@@H](Oc1cc(-n2cnc3ccc(OCC4CCN(C)CC4)cc32)sc1C(N)=O)c1ccccc1C(F)(F)F | 3.73% | -2.42% | 2.47% | 0.26% | 2.2% | -2.57% | -2.94% | -0.56% | 2.65% | -0.31% | 2.74% | -3.51% | 9.66% | 4.86% | 32.3% | -0.81% | -1.11% | 0.24% | 0.02% | -1.53%
Cc1ccc(C(=O)NC2CC2)cc1-c1ccc2[nH]ncc2c1 | 0.04% | -1.4% | 2.6% | 1.19% | 3.29% | -3.32% | -3.69% | -1.07% | 1.83% | -0.96% | 1.14% | -4.85% | 0.04% | 0.67% | 5.11% | -0.5% | -1.51% | -3.82% | -5.22% | -2.68%
Cc1ccc(O)cc1Nc1ccnc2ccc(S(C)(=O)=O)cc12 | 3.42% | 4.16% | 12.6% | 0.55% | 2.94% | 3.03% | 4.88% | 2.64% | 1.72% | 1.89% | 3.47% | -0.12% | 1.59% | 2.64% | 8.27% | 4.77% | 5.22% | 5.91% | 5.63% | 5.26%
